# Measured values from PubChem BioAssay (NCI).
# The panel holds about 79,000 compounds, 15% with a hit somewhere; the sample as a whole holds those more often. The source made the active and inactive calls. Rule as the data show it: active = growth inhibition above about 70%; inactive = the rest.
# Test: NCI Yeast Anticancer Drug Screen. Data for the sgs1 mgt1 strain (AID 161);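 also: 0% = growth of cultures given vehicle only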
# Conditions: S. cerevisiae sgs1 mgt1 strain, at 50.0 µM (retest, dose inferred, filed as 5.0), hits give high values
# Procedure, shortened: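 Read-out: growth inhibition vs vehicle controls. Cells: mutant yeast strain deficient in DNA damage repair.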
row,SMILES,growth inhibition
1,CCCCCCCCc1ccc2c3ccccc3c3ccccc3c2c1,-3% (inactive)
2,O=C1C(=O)c2ccc(Br)cc2C(O)=C1C(c1ccccc1)c1ccccc1,74% (active)
3,CN(C)Cc1ccc2[nH]c3c(c2c1)CCCC3,90% (active)
4,COc1ccc(NC(=O)Nc2ccc(Cl)cc2)nn1,3% (inactive)
5,CO/N=C/c1cc(NC(=S)c2ccoc2C)ccc1Cl,6% (inactive)
6,O=C(Sc1c(-c2ccccc2)c(=O)n(-c2ccccc2)c(=S)n1-c1ccccc1)c1cccs1,93% (active)
7,O=C1/C(=C/c2ccc(F)cc2)CNC/C1=C\c1ccc(F)cc1,31% (inactive)
8,O=c1cc2cccccc-2cc1O,96% (active)
9,Oc1c(Br)cc(Br)cc1-c1ccccc1,99% (active)
10,C(=[CH]/[Sn]([c]1ccccc1)([c]1ccccc1)[c]1ccccc1)/c1ccccc1,92% (active)
11,CCCCCCCCCN1CCNC1=S,60% (inactive)
12,O=C1C/C(=C\c2ccccc2)C(=O)c2ccccc2N1,27% (inactive)
13,CN(C)C(=O)Nc1ccc(Cc2ccc(NC(=O)N(C)C)cc2)cc1,-8% (inactive)
14,C=C1CC(C)(COc2ccc3c(C)c(Cl)c(=O)oc3c2)OC1=O (stereo not given),95% (active)
15,CC[C@@]1(OP(=O)(O)O)C(=O)OCc2c1cc1n(c2=O)Cc2cc3ccccc3nc2-1,-37% (inactive)
16,O=S(=O)(Sc1ccccc1)C(c1ccccc1)c1ccccc1,66% (inactive)
17,CCOC(=O)c1c(N)sc2c1CCCCC2,1% (inactive)
18,CCCCCCCCCCCCCCNCCN,97% (active)
19,CCCN(CCC)CCNc1ccc(C)c2sc3ccccc3c(=O)c12,100% (active)
20,CC1CC2(C)ON=C(c3ccccc3)N2c2ccccc2S1 (stereo not given),94% (active)

row,SMILES,growth inhibition
1,COc1ccc(N=NN2CCCC2)cc1,52% (inactive)
2,S=C(Nc1ccccc1)NC1CC2C=CC1CC2 (stereo not given),2% (inactive)
3,C=CCOC(=O)C(O)C(CC)CCCCC (stereo not given),89% (active)
4,NC(=O)c1ccccc1C(=O)O,2% (inactive)
5,CS(=O)(=O)c1cc(=O)c2ccccc2s1,99% (active)
6,O=C([O][Sb]([O]C(=O)C(Cl)(Cl)Cl)([c]1ccccc1)([c]1ccccc1)[c]1ccccc1)C(Cl)(Cl)Cl,77% (active)
7,CCCCCCCCCCCCCCCCCCOP(=O)([O-])OCC[N+](C)(C)C,99% (active)
8,Nc1ccc(SCCCc2c(N)nc(N)nc2N)cc1,11% (inactive)
9,O=C1C=CC(=O)c2c1cc1ccccc1c2O,98% (active)
10,CCN(CC)CC(O)CNc1ccc(NCC(O)CCl)c2c1C(=O)c1ccccc1C2=O (stereo not given),98% (active)
11,N#Cc1c(N)nc2c(N=Nc3ccccc3)c(N)nn2c1Nc1ccccc1,85% (active)
12,CC(O)c1c2ccccc2cc2ccccc12 (stereo not given),72% (active)
13,Cc1ccccc1NC(=O)C1C(=O)N(c2ccccc2C)C(=O)/C1=N/O (stereo not given),-19% (inactive)
14,O=Cc1ccc(-c2nccc3c2[nH]c2ccccc23)o1,20% (inactive)
15,C=CC(C)(CCC=C(C)C)OC(=O)Nc1ccccc1 (stereo not given),13% (inactive)
16,Oc1ccc(-c2nnc(-c3ccc(Cl)cc3Cl)o2)cc1,85% (active)
17,C/C=C1\CC(C)(CC)C(C#N)(C#N)C(N)=C1C#N (stereo not given),-4% (inactive)
18,Cc1nc(-c2ccccc2)nc2c1nc(C(C)C)n2Nc1ccccc1,25% (inactive)
19,Cc1csc2c1C(=O)c1ccsc1C2=O,99% (active)
20,COc1cc(Nc2ccc(Oc3ccc(O)cc3)cc2)c2ncccc2c1,34% (inactive)
